This passage reports CPE inhibition results from PubChem BioAssay AID540333 (Southern Research Specialized Biocontainment Screening …, 2011).

About 320 (3.2%) of roughly 10,000 compounds were called active. Shown is part of a subset that was picked to be rich in actives. A number with no mark means an inactive call. No stated cut-off is given here; in the data, active means CPE inhibition mostly above about 9.1% (no sharp cut-off); inactive means mostly below about 7.2%.

The nature of this assay: Dengue virus cytopathic effect inhibitors, cell-based, CPE readout, HTS (AID 540333). The settings on record: Dengue virus CPE inhibition in host cells, at 20 µM; stronger effect = higher value.
As to `CCOc1ccc(Br)cc1CSC(=N)N`, the CPE inhibition was 13.3% (active).

`Cc1c(Cl)cccc1NC(=S)NCc1cccn1C`: the CPE inhibition was 0.255%.

Turning to `COc1ccc(/C=C2/C(=O)N(Cc3ccccc3)N=C2C)cc1`, the CPE inhibition entry was “inactive”.

In the case of `COC(=O)c1ccc2nc(Nc3nc4ccc(F)cc4s3)sc2c1`, the CPE inhibition is 1.64%.

As to `Cc1ccc(NC(=S)N2CCN(C)CC2)c(C)c1`, the CPE inhibition is 0.8%.

`Cc1c(Cl)cccc1Nc1nc(N)nc(CSc2nc3ccccc3s2)n1`: the CPE inhibition is 10.3% (active).

For the molecule `CC(=O)N1N=C(c2ccccc2)CC1c1cn(Cc2ccccc2)c2ccccc12` (centres undefined), the CPE inhibition is 6.58%.

With `CCOC(=O)C1=C(O)/C(=C/c2ccc(OCC(=O)O)c(OCC)c2)SC1=Nc1ccc(OC)cc1`, the CPE inhibition is 0.63%.

As to `O=C(OC(C(=O)Nc1ccc(Cl)c(C(F)(F)F)c1)c1ccccc1)C1=COCCO1` (centres undefined), the CPE inhibition was 16.4% (active).

Turning to `O=C1CC(N(Cc2cccs2)C(=O)Nc2ccccc2)C(=O)N1c1ccc(Cl)cc1` (centres undefined), the CPE inhibition was 0.225%.

For the molecule `CCc1nnc(N/N=C/c2cccs2)n1N`, the CPE inhibition is 2.18%.

For `COc1cc(/C=C(\C#N)C(=O)NC2CCCCC2C)ccc1OS(=O)(=O)c1ccc(C)cc1` (centres undefined), the CPE inhibition entry is “inactive”.

In the case of `C/C(=N\NC(=O)CN(c1ccccc1Br)S(C)(=O)=O)c1ccc2c(c1)OCCO2`, the CPE inhibition is 0.855%.

Regarding `CCCCSc1nnc(CNC(=O)C23CC4CC(CC(C4)C2)C3)n1Cc1ccccc1`, the CPE inhibition is 8.5% (active).

Turning to `O=C(Nc1nc(-c2ccc(Cl)cc2)cs1)NC1CCCCC1`, the CPE inhibition was 20.3% (active).

On to `C[C@]1(C(=O)NCCc2c[nH]c3ccccc23)C=C[C@@H](Cc2ccccc2)N1C(=O)c1ccccc1`, for which the CPE inhibition was 19.4% (active).

Turning to `CCOC(=O)c1c(C)[nH]c(C(=O)/C(C#N)=C/c2ccc(OCC)cc2)c1C`, the CPE inhibition was 0.085%.

In the case of `COc1ccccc1NS(=O)(=O)c1cccc(C(=O)N/N=C/c2ccc3c(c2)OCCO3)c1`, the CPE inhibition entry is “inactive”.

With `O=C(OCC(=O)N1CCCCC1)c1cc(NS(=O)(=O)c2ccc(Cl)c([N+](=O)[O-])c2)ccc1O`, the CPE inhibition is 0.48%.

Consider `CCOc1ccc(N=C2NC(=O)/C(=C/C(=O)OC)S2)cc1`, for which the CPE inhibition was 0.935%.

Take `Cc1nn(CCC(N)=O)c2nc(-c3cccs3)cc(C(F)(F)F)c12`: the CPE inhibition entry was “inactive”.

On to `O=C1c2cccc3cccc(c23)C(=O)N1CCN1CCN(CC(O)COc2ccc3ccccc3c2)CC1` (centres undefined), for which the CPE inhibition entry is “inactive”.

On to `COc1cc(CNn2cn[nH]c2=S)cc(Cl)c1OCc1ccc(F)cc1`, for which the CPE inhibition entry is “inactive”.

Take `O=C1N(c2cccc(Cl)c2)C(c2ccc(Cl)cc2)N2CCCN12` (centres undefined): the CPE inhibition was 4.13%.

For the molecule `S=C(NCc1ccncc1)Nc1ccc(Cl)cc1`, the CPE inhibition is 0.775%.

Regarding `COc1ccc(CC(=O)NNc2ncnc3c2cnn3C)cc1`, the CPE inhibition entry was “inactive”.

For the molecule `CCCCCCCNC(=O)C1(CC2CC(c3cccc(Br)c3)=NO2)CCNCC1` (centres undefined), the CPE inhibition result was “inactive”.

Turning to `CCc1nc2c(c(=O)c3ccccc3n2C)c(=O)n1C1CCCCCC1`, the CPE inhibition was 13.5% (active).

As for `CC(O)c1nc2ccccc2n1Cc1ccc([N+](=O)[O-])cc1` (centres undefined), the CPE inhibition entry was “inactive”.

On to `COc1cc(NC(=O)CN2CCC(C)CC2)c(C)cc1[N+](=O)[O-]`, for which the CPE inhibition result was “inactive”.

On to `C/C(=N\NC(=S)NCCc1ccccc1)c1ccc(Cl)cc1`, for which the CPE inhibition was 1.61%.

As to `CCOC(=O)c1c(C)[nH]c(C(=O)N/N=C\c2ccccc2Cl)c1C`, the CPE inhibition is 3.76%.

In the case of `O=C(Nc1nc2ccccc2s1)c1cc(-c2ccco2)nc2ccccc12`, the CPE inhibition was 5.33%.

As to `CC(C)CN(C(=O)CSc1nn(-c2ccc(Cl)cc2)c(=S)s1)C1CCS(=O)(=O)C1` (centres undefined), the CPE inhibition is 2.1%.

`Cc1ccc2c([N+](=O)[O-])cccc2n1`: the CPE inhibition entry was “inactive”.

Take `O=[N+]([O-])c1cccc(C(=S)N2CCN(c3ccccc3)CC2)c1`: the CPE inhibition is 0.055%.

With `CCO[C@@H]1OC(C(=O)O)=C[C@H](c2cn(C(C)=O)c3ccccc23)[C@H]1CCCO`, the CPE inhibition result is “inactive”.

For `CCC1Nc2ncnc(N3CCOCC3)c2N(Cc2ccc(Br)cc2)C1=O` (centres undefined), the CPE inhibition result was “inactive”.

Regarding `Cc1cc(NC(=O)CCc2ccccc2)c([N+](=O)[O-])cc1C`, the CPE inhibition result is “inactive”.

In the case of `CN(C)S(=O)(=O)c1ccc(NCC2COc3ccccc3O2)c([N+](=O)[O-])c1` (centres undefined), the CPE inhibition was 0.57%.

On to `c1ccc(-c2csc3ncnc(NCC4COc5ccccc5O4)c23)cc1` (centres undefined), for which the CPE inhibition was 6.15%.

For `Cc1ccc(OCCN(C)C)c([N+](=O)[O-])c1`, the CPE inhibition was 0.995%.

On to `O=C(Nc1nc2ccccc2s1)c1ccc(N2CCCCC2)c([N+](=O)[O-])c1`, for which the CPE inhibition is 2.82%.

As for `Nc1ccc(-n2nnnc2CN2CCOCC2)cc1`, the CPE inhibition is 0.25%.

For `O=C(NCc1ccccc1)c1onc(CSc2ccc(F)c(F)c2)c1C(=O)NCc1ccccc1`, the CPE inhibition was 0.575%.

Turning to `O=S(=O)(c1ccc2ccccc2c1)N1CCN(C(=S)Nc2ccc(F)cc2)CC1`, the CPE inhibition was 26.1% (active).

As to `O=C(COC(=O)/C=C/c1ccc(OC(F)F)cc1)NCc1cccs1`, the CPE inhibition is 0.315%.

Take `Cn1c2ccccc2c(=O)c2c(=O)n(-c3ccccc3)c(C3CCCCC3)nc21`: the CPE inhibition is 9.13% (active).

`Cc1ccc(-c2nc(N)sc2CC(=O)OCC(=O)NCC2CCCO2)cc1` (centres undefined): the CPE inhibition entry is “inactive”.

For `CCOC(=O)N1CCN(CC(O)COc2ccc(C)cc2C(C)(C)C)CC1` (centres undefined), the CPE inhibition was 2.44%.

In the case of `COC(=O)c1c(NC(NC(=O)C(C)C)C(Cl)(Cl)Cl)sc2c1CCC2` (centres undefined), the CPE inhibition is 13.8% (active).

`O=[N+]([O-])c1cccc(N/N=C/c2cccc3ccccc23)c1`: the CPE inhibition is 0.555%.

Consider `CCOc1cccc(/C=N/NC(=S)Nc2cc(S(=O)(=O)N3CCOCC3)ccc2N2CCOCC2)c1O`, for which the CPE inhibition result was “inactive”.

With `CCN(Cc1ccccc1)c1ccc(/C=N/N=C(N)N)cc1`, the CPE inhibition entry was “inactive”.

In the case of `O=C(COC(=O)CC1c2ccccc2CCN1S(=O)(=O)c1ccccc1)Nc1ccccc1` (centres undefined), the CPE inhibition is 0.325%.

Turning to `CC1CCCC(NC(=O)COC(=O)c2cccc(NS(=O)(=O)/C=C/c3ccccc3)c2)C1C` (centres undefined), the CPE inhibition result was “inactive”.

`CCOc1cc(/C=C2\C(=O)N(c3cccc(C(F)(F)F)c3)C(=O)c3ccccc32)ccc1O`: the CPE inhibition is 17.1% (active).

Turning to `CC(C)(C)OC(=O)C[C@H]1C/C=C\C[C@@H](CC(=O)N(CCO)Cc2ccccc2)C(=O)N[C@@H](c2ccccc2)COC1=O`, the CPE inhibition result is “inactive”.

Turning to `COc1cc(C(=O)NC(=S)NC(C)C)cc(OC)c1OC`, the CPE inhibition entry is “inactive”.

Take `O=C1CCCc2[nH]c3cccc(/C(=C/c4ccccc4)c4ccccc4)c3c21`: the CPE inhibition is 22.5% (active).

Turning to `CC(=O)Nc1ccc(Sc2ncnc3scc(-c4ccccc4)c23)cc1`, the CPE inhibition is 2.31%.

Take `Cc1ccc(CCNC(=O)CN(C)S(=O)(=O)c2cnc[nH]2)cc1`: the CPE inhibition result is “inactive”.

For `Cc1cccc(/C=N/Nc2cc(N3CCOCC3)nc(N3CCOCC3)n2)c1`, the CPE inhibition result was “inactive”.

`CCOC(=O)c1c(NC(=O)c2ccccc2N(C)S(=O)(=O)c2ccccc2)sc2c1CCCC2`: the CPE inhibition is 0.225%.

With `Cc1ccccc1C(=O)NCCCCc1ccccc1`, the CPE inhibition is 0.125%.

As to `CCCCCC[n+]1c(-c2ccccc2)csc1Nc1ccccc1`, the CPE inhibition is 7.19%.

`CN(C)c1ccc(/C=C2\SC(=O)N(CC(O)Cn3c4ccccc4c4ccccc43)C2=O)cc1` (centres undefined): the CPE inhibition was 2.39%.

As for `NNc1nc(-c2ccccc2)nc2sc3c(c12)CCCC3`, the CPE inhibition entry was “inactive”.

As for `COc1ccc(C2C3CCCCC3(O)CCN2C(=O)c2cccs2)cc1` (centres undefined), the CPE inhibition is 2.42%.

`O=C(CN1CCN(C(=S)NC2CCCC2)CC1)Nc1ccc(Oc2ccccc2)cc1`: the CPE inhibition was 12.1% (active).

In the case of `Cc1ccc(S(=O)(=O)Nc2cccc3c2CCCC3)cc1`, the CPE inhibition is 0.255%.

For the molecule `CC(OC(=O)/C=C/c1ccco1)C(=O)Nc1cccc([N+](=O)[O-])c1` (centres undefined), the CPE inhibition was 0.7%.

Regarding `Cc1sc(NC(=O)c2ccccc2)c(C(c2ccc(Cl)cc2)N2CCN(CCO)CC2)c1C` (centres undefined), the CPE inhibition entry is “inactive”.

For `CC(C)(C)c1nnc(N/N=C/c2ccc(Br)cc2)n(N)c1=O`, the CPE inhibition is 27.6% (active).

On to `CSc1ccc(/C=N/NC(=O)COc2ccc(Br)cc2Cl)cc1`, for which the CPE inhibition is 3.23%.

`CSCCC(NS(=O)(=O)c1ccc(Cl)cc1)C(=O)OCc1cccc(Cl)c1` (centres undefined): the CPE inhibition was 12% (active).

For `CCOC(=O)[C@H]1[C@H]2COc3ccc(Cl)cc3[C@@H]2N2C(=O)c3cc(C)ccc3NC(=O)[C@@]12C`, the CPE inhibition was 12.9% (active).

In the case of `O=C(O)c1cccc(-c2nc3ccccc3[nH]2)c1`, the CPE inhibition is 0.345%.

Turning to `Cc1ccc(C(=O)OC(C(=O)Nc2ccc(Cl)cc2C(F)(F)F)c2ccccc2)cc1` (centres undefined), the CPE inhibition was 7.33%.

In the case of `Oc1cccc(/C=N/Nc2ncnc3c2ncn3Cc2ccccc2)c1`, the CPE inhibition result was “inactive”.

With `O=C1C(Cc2ccc(F)cc2)SC(=Nc2ccccc2)N1c1ccccc1` (centres undefined), the CPE inhibition is 1.01%.

In the case of `NNC(=O)CNC(c1ccccc1)c1cc(Br)ccc1NC(=O)c1cccc(Cl)c1` (centres undefined), the CPE inhibition was 0.305%.

As to `Cc1cc(C)c2[nH]c(=O)c(CN(Cc3cccs3)C(=S)NCc3ccco3)cc2c1`, the CPE inhibition was 4.37%.

Turning to `COc1cc(NC(=O)CSc2nc3c(C)ccc(C)c3cc2C)c(C(=O)O)cc1OC`, the CPE inhibition result was “inactive”.

As for `CCOC(=O)c1c(NC(=O)C2=C(C)NC(=S)NC2c2ccc(F)cc2F)sc(C)c1C` (centres undefined), the CPE inhibition is 32.4% (active).

As for `CCC(C)NC(=O)Cn1c(COc2ccc(Cl)cc2Cl)nc2ccccc21` (centres undefined), the CPE inhibition was 13.4% (active).

With `Cc1ccc(NC(=S)c2ccccc2)cc1`, the CPE inhibition result was “inactive”.

In the case of `CCOc1cc(/C=N/NC(=O)CSc2nncn2C)ccc1OC(=O)c1ccc(Cl)cc1`, the CPE inhibition was 1.75%.

For the molecule `Cc1ccc(-c2csc3nc(SCC(=O)N(C)C)n(Cc4ccccc4)c(=O)c23)cc1`, the CPE inhibition was 21.1% (active).

`CCOc1ccc(S(=O)(=O)c2c(C(=O)c3ccc(C)cc3)cnc3cc4c(cc23)OCCO4)cc1`: the CPE inhibition is 3.02%.

`COc1cc(/C=N/NS(=O)(=O)c2ccccc2)ccc1OS(=O)(=O)c1ccc(C)cc1`: the CPE inhibition is 0.62%.

For `Cc1ccc(/C=C/C(=O)OCC(=O)Nc2ccccc2Sc2ccccc2)cc1`, the CPE inhibition result is “inactive”.

For the molecule `Cc1ccc(S(=O)(=O)N2CCC(=O)N(CCOCc3ccccc3)CC2)cc1`, the CPE inhibition was 0.27%.

As for `COc1ccc(NCc2ccc([N+](=O)[O-])s2)cc1`, the CPE inhibition is 16.8% (active).
